Reference: publication PMC7862700, “An all-to-all approach to the identification of sequence-specific readers for epigenetic DNA modifications on cytosine”

Key:
Assay in all cases: DAPPL (digital affinity profiling via proximity ligation, sequencing); 10 mM Tris-HCl pH 7.5, 50 mM NaCl, 1 mM DTT, 4% glycerol, room temperature, 30 min; GST-TFs on glutathione beads, 16-mer random dsDNA library, 0.1% formaldehyde crosslink after washing; high values mean tight binding
Conditions in all cases: protein: recombinant; tags: N-terminal GST; dsDNA, one strand shown
[1] = biological target: T1, FLI1 (Homo sapiens, UniProt Q01543 1-452)
T1 sequence: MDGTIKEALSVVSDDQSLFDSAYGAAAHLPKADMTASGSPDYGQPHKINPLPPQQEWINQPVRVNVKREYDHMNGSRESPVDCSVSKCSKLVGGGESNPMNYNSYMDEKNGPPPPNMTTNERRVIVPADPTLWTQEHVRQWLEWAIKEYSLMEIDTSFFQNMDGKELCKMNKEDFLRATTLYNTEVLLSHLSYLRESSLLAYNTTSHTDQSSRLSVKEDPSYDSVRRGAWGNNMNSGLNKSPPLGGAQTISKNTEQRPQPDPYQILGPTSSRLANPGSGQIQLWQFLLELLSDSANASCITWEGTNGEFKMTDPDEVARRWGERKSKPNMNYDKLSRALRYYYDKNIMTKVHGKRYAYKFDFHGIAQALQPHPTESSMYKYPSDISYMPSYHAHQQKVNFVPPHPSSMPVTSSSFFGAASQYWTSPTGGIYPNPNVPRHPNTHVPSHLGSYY
Summary of the method: (§1)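 Binding signal is defined as a hexamer's read frequency for one factor over its frequency for the tag-only sample. To obtain reads, GST-fused human transcription factors were expressed in yeast, captured on glutathione beads, barcoded with DNA and pooled with that sample. Pools met 200 nmole of a 16-mer random double-stranded DNA library in Tris/NaCl/DTT/glycerol buffer for 30 min at room temperature before washing, 0.1% formaldehyde crosslinking, proximity ligation (BsaI/T4 ligase, 1 h, 37 °C), PCR and Illumina NextSeq500 sequencing.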

[2] = biological target: T2, ELK1 (Homo sapiens, UniProt P19419 1-428)
T2 sequence: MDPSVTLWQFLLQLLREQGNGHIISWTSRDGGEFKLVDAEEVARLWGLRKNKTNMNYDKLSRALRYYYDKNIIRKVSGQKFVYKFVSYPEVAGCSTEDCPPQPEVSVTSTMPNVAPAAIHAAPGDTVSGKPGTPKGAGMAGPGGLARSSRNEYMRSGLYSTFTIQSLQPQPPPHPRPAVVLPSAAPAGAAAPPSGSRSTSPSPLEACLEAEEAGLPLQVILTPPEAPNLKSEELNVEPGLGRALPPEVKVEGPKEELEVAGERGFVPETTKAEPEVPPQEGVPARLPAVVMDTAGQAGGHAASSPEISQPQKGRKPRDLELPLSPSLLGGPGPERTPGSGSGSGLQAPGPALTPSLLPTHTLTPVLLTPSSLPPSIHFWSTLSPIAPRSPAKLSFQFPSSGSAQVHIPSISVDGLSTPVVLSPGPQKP
Summary of the method: as §1

[3] = biological target: T3, GABPA (Homo sapiens, UniProt Q06546 1-454)
T3 sequence: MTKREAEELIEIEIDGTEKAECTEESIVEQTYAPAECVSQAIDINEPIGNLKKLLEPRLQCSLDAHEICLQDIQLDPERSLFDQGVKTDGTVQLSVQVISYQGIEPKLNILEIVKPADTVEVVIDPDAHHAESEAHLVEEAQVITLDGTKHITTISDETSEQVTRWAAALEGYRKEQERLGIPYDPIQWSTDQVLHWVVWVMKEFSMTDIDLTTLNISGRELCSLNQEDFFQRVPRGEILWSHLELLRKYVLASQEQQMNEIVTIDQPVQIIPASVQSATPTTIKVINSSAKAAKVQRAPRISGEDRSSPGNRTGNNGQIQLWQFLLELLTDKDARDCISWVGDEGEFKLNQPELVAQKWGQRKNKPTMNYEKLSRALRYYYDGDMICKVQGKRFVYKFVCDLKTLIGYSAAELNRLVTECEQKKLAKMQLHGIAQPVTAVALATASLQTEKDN
Summary of the method: as §1

[4] = biological target: T4, ERG (Homo sapiens, UniProt P11308 1-479)
T4 sequence: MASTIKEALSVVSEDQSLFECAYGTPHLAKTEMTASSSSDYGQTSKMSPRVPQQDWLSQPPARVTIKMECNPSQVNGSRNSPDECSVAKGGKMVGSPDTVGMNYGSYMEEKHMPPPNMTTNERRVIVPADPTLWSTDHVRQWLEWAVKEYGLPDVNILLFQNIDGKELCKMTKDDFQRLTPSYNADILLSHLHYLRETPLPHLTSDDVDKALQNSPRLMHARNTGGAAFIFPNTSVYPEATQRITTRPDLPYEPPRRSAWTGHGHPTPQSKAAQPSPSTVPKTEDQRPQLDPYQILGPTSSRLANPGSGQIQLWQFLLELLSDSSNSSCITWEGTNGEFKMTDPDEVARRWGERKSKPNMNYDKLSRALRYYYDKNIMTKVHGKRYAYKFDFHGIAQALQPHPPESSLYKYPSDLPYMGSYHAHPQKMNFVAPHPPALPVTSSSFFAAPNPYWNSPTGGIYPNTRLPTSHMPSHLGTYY
Summary of the method: as §1

[5] = biological target: ELF1 (Homo sapiens, UniProt P32519 1-619)
Chain of ELF1 (P32519 whole entry): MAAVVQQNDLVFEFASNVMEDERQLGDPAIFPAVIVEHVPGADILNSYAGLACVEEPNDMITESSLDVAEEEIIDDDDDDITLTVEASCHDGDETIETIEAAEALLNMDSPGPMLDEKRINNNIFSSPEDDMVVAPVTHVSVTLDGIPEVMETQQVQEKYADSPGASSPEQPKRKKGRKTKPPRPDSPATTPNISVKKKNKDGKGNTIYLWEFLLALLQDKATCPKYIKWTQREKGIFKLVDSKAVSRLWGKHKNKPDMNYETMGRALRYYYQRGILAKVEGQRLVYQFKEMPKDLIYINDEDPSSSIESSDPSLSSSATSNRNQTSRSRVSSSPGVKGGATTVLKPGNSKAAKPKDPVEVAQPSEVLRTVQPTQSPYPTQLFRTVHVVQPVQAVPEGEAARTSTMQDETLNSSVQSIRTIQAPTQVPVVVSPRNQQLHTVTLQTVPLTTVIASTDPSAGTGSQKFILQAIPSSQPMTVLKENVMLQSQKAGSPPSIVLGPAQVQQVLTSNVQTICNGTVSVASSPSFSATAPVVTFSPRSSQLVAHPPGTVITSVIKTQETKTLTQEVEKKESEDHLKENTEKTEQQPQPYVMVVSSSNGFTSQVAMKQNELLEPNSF
Summary of the method: as §1

[6] = biological target: T5, EHF (Homo sapiens, UniProt Q9NZC4 1-300)
T5 sequence: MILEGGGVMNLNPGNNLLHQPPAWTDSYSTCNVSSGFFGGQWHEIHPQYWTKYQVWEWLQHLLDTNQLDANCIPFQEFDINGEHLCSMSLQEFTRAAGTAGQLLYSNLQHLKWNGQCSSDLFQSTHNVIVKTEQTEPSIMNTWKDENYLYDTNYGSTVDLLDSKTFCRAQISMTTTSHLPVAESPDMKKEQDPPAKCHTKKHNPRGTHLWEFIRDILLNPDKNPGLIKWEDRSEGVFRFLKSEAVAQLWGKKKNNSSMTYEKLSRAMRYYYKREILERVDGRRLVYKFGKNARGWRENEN
Summary of the method: as §1

[7] = biological target: SPI1 (Homo sapiens, UniProt P17947 1-270)
Summary of the method: as §1

[8] = biological target: SPIB (Homo sapiens, UniProt Q01892 1-262)
Chain of SPIB (Q01892 whole entry): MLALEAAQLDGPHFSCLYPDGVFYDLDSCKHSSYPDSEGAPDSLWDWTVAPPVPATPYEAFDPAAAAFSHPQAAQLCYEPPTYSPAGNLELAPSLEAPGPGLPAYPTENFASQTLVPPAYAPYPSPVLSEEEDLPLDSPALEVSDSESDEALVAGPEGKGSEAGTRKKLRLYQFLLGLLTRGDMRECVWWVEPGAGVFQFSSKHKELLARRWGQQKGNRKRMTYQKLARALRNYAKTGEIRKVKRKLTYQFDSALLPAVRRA
Summary of the method: as §1

[9] = biological target: T6, ELK3 (Homo sapiens, UniProt P41970 1-407)
T6 sequence: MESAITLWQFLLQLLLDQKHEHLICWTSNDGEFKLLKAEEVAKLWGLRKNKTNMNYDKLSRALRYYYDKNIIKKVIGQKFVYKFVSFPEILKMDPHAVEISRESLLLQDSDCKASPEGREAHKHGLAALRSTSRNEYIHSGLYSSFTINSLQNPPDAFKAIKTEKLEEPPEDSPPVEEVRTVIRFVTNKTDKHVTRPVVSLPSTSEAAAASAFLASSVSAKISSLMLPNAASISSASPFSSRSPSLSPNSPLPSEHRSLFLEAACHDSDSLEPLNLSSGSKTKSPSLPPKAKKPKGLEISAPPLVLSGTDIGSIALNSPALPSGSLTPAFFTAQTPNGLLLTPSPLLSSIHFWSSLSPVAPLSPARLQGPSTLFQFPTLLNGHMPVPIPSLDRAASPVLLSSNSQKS
Summary of the method: as §1

GTTTTG
binding signal [1]: 1.19 fold enrichment (6-mer frequency, TF over GST control) | binding signal [2]: 1.17 fold enrichment (6-mer frequency, TF over GST control) | binding signal [3]: 1.2 fold enrichment (6-mer frequency, TF over GST control) | binding signal [4]: 1.25 fold enrichment (6-mer frequency, TF over GST control) | binding signal [5]: 1.23 fold enrichment (6-mer frequency, TF over GST control) | binding signal [6]: 1.15 fold enrichment (6-mer frequency, TF over GST control) | binding signal [7]: 1.2 fold enrichment (6-mer frequency, TF over GST control) | binding signal [8]: 1.23 fold enrichment (6-mer frequency, TF over GST control) | binding signal [9]: 1.11 fold enrichment (6-mer frequency, TF over GST control)

CTTGCA
binding signal [1]: 1.33 fold enrichment (6-mer frequency, TF over GST control) | binding signal [2]: 1.44 fold enrichment (6-mer frequency, TF over GST control) | binding signal [3]: 1.31 fold enrichment (6-mer frequency, TF over GST control) | binding signal [4]: 1.27 fold enrichment (6-mer frequency, TF over GST control) | binding signal [5]: 1.4 fold enrichment (6-mer frequency, TF over GST control) | binding signal [6]: 1.33 fold enrichment (6-mer frequency, TF over GST control) | binding signal [7]: 1.25 fold enrichment (6-mer frequency, TF over GST control) | binding signal [8]: 1.26 fold enrichment (6-mer frequency, TF over GST control) | binding signal [9]: 1.34 fold enrichment (6-mer frequency, TF over GST control)

ACTGAC
binding signal [1]: 1.13 fold enrichment (6-mer frequency, TF over GST control) | binding signal [2]: 1.14 fold enrichment (6-mer frequency, TF over GST control) | binding signal [3]: 1.22 fold enrichment (6-mer frequency, TF over GST control) | binding signal [4]: 1.17 fold enrichment (6-mer frequency, TF over GST control) | binding signal [5]: 1.22 fold enrichment (6-mer frequency, TF over GST control) | binding signal [6]: 1.16 fold enrichment (6-mer frequency, TF over GST control) | binding signal [7]: 1.26 fold enrichment (6-mer frequency, TF over GST control) | binding signal [8]: 1.21 fold enrichment (6-mer frequency, TF over GST control) | binding signal [9]: 1.11 fold enrichment (6-mer frequency, TF over GST control)

ACCCTC
binding signal [1]: 1.2 fold enrichment (6-mer frequency, TF over GST control) | binding signal [2]: 1.27 fold enrichment (6-mer frequency, TF over GST control) | binding signal [3]: 1.15 fold enrichment (6-mer frequency, TF over GST control) | binding signal [4]: 1.1 fold enrichment (6-mer frequency, TF over GST control) | binding signal [5]: 1.13 fold enrichment (6-mer frequency, TF over GST control) | binding signal [6]: 1.1 fold enrichment (6-mer frequency, TF over GST control) | binding signal [7]: 1.12 fold enrichment (6-mer frequency, TF over GST control) | binding signal [8]: 1.14 fold enrichment (6-mer frequency, TF over GST control) | binding signal [9]: 1.31 fold enrichment (6-mer frequency, TF over GST control)

CTATTG
binding signal [1]: 1.33 fold enrichment (6-mer frequency, TF over GST control) | binding signal [2]: 1.33 fold enrichment (6-mer frequency, TF over GST control) | binding signal [3]: 1.31 fold enrichment (6-mer frequency, TF over GST control) | binding signal [4]: 1.3 fold enrichment (6-mer frequency, TF over GST control) | binding signal [5]: 1.37 fold enrichment (6-mer frequency, TF over GST control) | binding signal [6]: 1.28 fold enrichment (6-mer frequency, TF over GST control) | binding signal [7]: 1.26 fold enrichment (6-mer frequency, TF over GST control) | binding signal [8]: 1.2 fold enrichment (6-mer frequency, TF over GST control) | binding signal [9]: 1.23 fold enrichment (6-mer frequency, TF over GST control)

TGTACG
binding signal [1]: 1.18 fold enrichment (6-mer frequency, TF over GST control) | binding signal [2]: 1.23 fold enrichment (6-mer frequency, TF over GST control) | binding signal [3]: 1.08 fold enrichment (6-mer frequency, TF over GST control) | binding signal [4]: 1.15 fold enrichment (6-mer frequency, TF over GST control) | binding signal [5]: 1.11 fold enrichment (6-mer frequency, TF over GST control) | binding signal [6]: 1.12 fold enrichment (6-mer frequency, TF over GST control) | binding signal [7]: 1.19 fold enrichment (6-mer frequency, TF over GST control) | binding signal [8]: 1.1 fold enrichment (6-mer frequency, TF over GST control) | binding signal [9]: 1.23 fold enrichment (6-mer frequency, TF over GST control)

CCTCTT
binding signal [1]: 1.5 fold enrichment (6-mer frequency, TF over GST control) | binding signal [2]: 1.45 fold enrichment (6-mer frequency, TF over GST control) | binding signal [3]: 1.6 fold enrichment (6-mer frequency, TF over GST control) | binding signal [4]: 1.68 fold enrichment (6-mer frequency, TF over GST control) | binding signal [5]: 1.5 fold enrichment (6-mer frequency, TF over GST control) | binding signal [6]: 1.71 fold enrichment (6-mer frequency, TF over GST control) | binding signal [7]: 2.57 fold enrichment (6-mer frequency, TF over GST control) | binding signal [8]: 1.67 fold enrichment (6-mer frequency, TF over GST control) | binding signal [9]: 1.66 fold enrichment (6-mer frequency, TF over GST control)
